These results are taken from PubChem BioAssay (NCATS).

Test [1] addresses Cytochrome P450 1A2 (Homo sapiens) (UniProt P05177). Description: p450-cyp1a2 (AID 410; calls by dose curve; further: potency means the concentration at half of the fitted maximal effect). An outline of the steps:
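Human CYP1A2 (20nM) demethylated Luciferin-ME at its Km (100uM) in 100mM KPO4. After 10 min compound preincubation, NADPH regeneration ran the reaction 60 min at room temperature. Luciferin was read by luminescence, normalized to 57 uM furafylline.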

For test [2], the target named is Cytochrome P450 3A4 (Homo sapiens) (UniProt P08684). The experiment in a line: qHTS Assay for Activators of Cytochrome P450 3A4 (AID 885). Further: nearly all actives have a fitted effect of over 65% in size. An outline of the steps:
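Human CYP3A4 (20 nM) with Luciferin-PPXE at 25 uM (its KM) in 200 mM KPO4; 10 min compound preincubation, then NADPH regeneration and 60 min reaction at RT. Luciferin read by luminescence; normalized to 57 uM ketoconazole full inhibition.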
A general note: In qHTS, concentration-response curves come from the screen itself.

Test [3] can be described thus: qHTS Assay for Identification of Small Molecule Agonists for Hypoxia Response Element Signaling Pathway (AID 914; active means well fitted activation curve with a large enough effect in the signal ratio, with a control signal flat, not every such curve was filed as active; the % refers to the signal ratio; further: % of control where 0% means no effect). As to conditions: ME-180 (cervical carcinoma) HRE-bla reporter, beta-lactamase ratio, CoCl2, 17 h; activation: hits give high values. An outline of the steps: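 In Opti-MEM containing 0.5% dialyzed FBS and 10 mM HEPES, ME-180 HRE-bla cells received a compound titration and EC50 CoCl2. They were incubated 17 hours, then CCF4-loaded 2.5 hours at room temperature before ratio reading.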

The test system of a further test is CP194. The experiment in a line: qHTS profiling for inhibitors of Plasmodium falciparum proliferation (AID 504749). Further: nearly all actives have a fitted effect of over 60% in size. Further: potency means the concentration at half of the fitted maximal effect. As to conditions: P. falciparum in erythrocytes, SYBR Green DNA, 72 h; series mostly up to 12.8 µM. An outline of the steps:
(§1)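 P. falciparum-infected erythrocytes (0.3% parasitemia, 2.5% hematocrit final) were exposed to compounds for 72 h at 37 C in 5% CO2, then lysed with SYBR Green buffer overnight at room temperature; parasite DNA fluorescence was normalized to artemisinin and DMSO controls.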

A further test has as its system CP203. Described as above. As to conditions: P. falciparum in erythrocytes, SYBR Green DNA, 72 h; series mostly up to 12.8 µM. In a few lines:
as §1

The subject of a further test is CP215. The test is described as above. To be noted: P. falciparum in erythrocytes, SYBR Green DNA, 72 h; series mostly up to 12.8 µM. In a few lines:
as §1

For another test, the system named is CP265. The description is as above. To be noted: P. falciparum in erythrocytes, SYBR Green DNA, 72 h; series mostly up to 12.8 µM. An outline of the steps: as §1
A further test has as its system CP268. Described as above. To be noted: P. falciparum in erythrocytes, SYBR Green DNA, 72 h; series mostly up to 12.8 µM. In a few lines:
as §1

A further test concerns CP335. The description is as above. As to conditions: P. falciparum in erythrocytes, SYBR Green DNA, 72 h; series mostly up to 12.8 µM. An outline of the steps:
as §1

The subject of a further test is DFO2036. The test is described as above. To be noted: P. falciparum in erythrocytes, SYBR Green DNA, 72 h; series mostly up to 12.8 µM. An outline of the steps: as §1
Another test deals with DIV17. Described as above. As to conditions: P. falciparum in erythrocytes, SYBR Green DNA, 72 h; series mostly up to 12.8 µM. An outline of the steps: as §1
Another test relates to GB4. Described as above. As to conditions: P. falciparum in erythrocytes, SYBR Green DNA, 72 h; series mostly up to 12.8 µM. An outline of the steps: as §1
The next test concerns P94_40. The test is described as above. As to conditions: P. falciparum in erythrocytes, SYBR Green DNA, 72 h; series mostly up to 12.8 µM. In a few lines:
as §1

The next test has as its system PC26. The test is described as above. As to conditions: P. falciparum in erythrocytes, SYBR Green DNA, 72 h; series mostly up to 12.8 µM. An outline of the steps: as §1
Another test deals with TAB109. The description is as above. As to conditions: P. falciparum in erythrocytes, SYBR Green DNA, 72 h; series mostly up to 12.8 µM. In a few lines:
as §1

The target in test [4] is Cytochrome P450 2C9 (Homo sapiens) (UniProt P11712). Description: qHTS Assay for Inhibitors and Substrates of Cytochrome P450 2C9 (AID 883). Further: on the % scale 0 is the no-effect control and ±100 the full control effect; nearly all actives have a fitted effect of over 60% in size. An outline of the steps: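 A luminogenic readout tracked human CYP2C9 (10nM) converting deoxyluciferin (100uM, at KM) in 25mM KPO4 during 60 min at 37C with regenerated NADPH. Values normalized to 57uM sulphaphenazole as complete inhibition.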

The target of test [5] is Cytochrome P450 2D6 (Homo sapiens) (UniProt P10635). Description: qHTS Assay for Inhibitors and Substrates of Cytochrome P450 2D6 (AID 891). Further: nearly all actives have a fitted effect of over 60% in size. Further: potency means the concentration at half of the fitted maximal effect. An outline of the steps:
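Human CYP2D6 (5 nM) with 30 uM Luciferin-ME EGE (at Km) in 100 mM KPO4, compound preincubated 10 min, then NADPH regeneration system for 60 min at room temperature. Luciferin read by luminescence; normalized to 1.43 uM quinidine.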

Test [6] addresses Cytochrome P450 2C19 (Homo sapiens) (UniProt P33261). Description: qHTS Assay for Inhibitors and Substrates of Cytochrome P450 2C19 (AID 899). An outline of the steps: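 NADPH-dependent conversion of Luciferin-H EGE (10uM, at KM) by 5nM enzyme in 50mM KPO4, 60 min at 37C following 10 min compound preincubation. Stopped with luciferin detection buffer; luminescence read after 20 min.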

Test [7] can be described thus: S16 Schwann cell PMP22 intronic element firefly luciferase assay (AID 624032). Further: nearly all actives have a fitted effect of over 30% in size. Further: potency means the concentration at half of the fitted maximal effect. An outline of the steps:
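Rat S16 Schwann cells stably carrying a PMP22 intronic element-driven Fluc reporter were seeded overnight, then exposed to compounds for 24 h at 37 °C. Luminescence was normalized to PTC124 (positive control) and DMSO (0% activity).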

The test system of another test is 7G8. Description: qHTS profiling for inhibitors of Plasmodium falciparum proliferation (AID 504749). Further: nearly all actives have a fitted effect of over 60% in size. Further: potency means the concentration at half of the fitted maximal effect. To be noted: P. falciparum in erythrocytes, SYBR Green DNA, 72 h; series mostly up to 12.8 µM. An outline of the steps:
as §1

SMILES strings stand for the structures. Unmarked numbers belong to inactive results. Inconclusive results are not listed. Active and inactive are the calls of the source. Unless noted, the call rests on the fitted dose curve; in most records, active means well fitted curve in the direction sought with a large enough effect; inconclusive means small, poorly fitted or top-dose-only effect, or another doubt; inactive means no such curve, though single readings can be large; an effect the other way counts as inactive or inconclusive.

Sequence of Cytochrome P450 2D6 (Homo sapiens) (P10635 whole entry, looked up): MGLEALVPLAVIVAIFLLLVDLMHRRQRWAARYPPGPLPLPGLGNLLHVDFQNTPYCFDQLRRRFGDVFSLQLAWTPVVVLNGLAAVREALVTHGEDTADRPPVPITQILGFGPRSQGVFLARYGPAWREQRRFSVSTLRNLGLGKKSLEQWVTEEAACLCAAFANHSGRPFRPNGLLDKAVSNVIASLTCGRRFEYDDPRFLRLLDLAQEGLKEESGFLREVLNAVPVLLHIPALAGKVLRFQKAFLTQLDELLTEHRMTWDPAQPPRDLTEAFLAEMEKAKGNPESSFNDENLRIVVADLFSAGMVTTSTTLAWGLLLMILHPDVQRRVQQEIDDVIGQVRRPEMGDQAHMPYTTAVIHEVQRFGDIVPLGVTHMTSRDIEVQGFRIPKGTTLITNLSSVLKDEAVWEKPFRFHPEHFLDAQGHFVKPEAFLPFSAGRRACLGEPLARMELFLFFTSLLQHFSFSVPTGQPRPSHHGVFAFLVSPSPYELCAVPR
Sequence of Cytochrome P450 1A2 (Homo sapiens) (P05177 whole entry, looked up): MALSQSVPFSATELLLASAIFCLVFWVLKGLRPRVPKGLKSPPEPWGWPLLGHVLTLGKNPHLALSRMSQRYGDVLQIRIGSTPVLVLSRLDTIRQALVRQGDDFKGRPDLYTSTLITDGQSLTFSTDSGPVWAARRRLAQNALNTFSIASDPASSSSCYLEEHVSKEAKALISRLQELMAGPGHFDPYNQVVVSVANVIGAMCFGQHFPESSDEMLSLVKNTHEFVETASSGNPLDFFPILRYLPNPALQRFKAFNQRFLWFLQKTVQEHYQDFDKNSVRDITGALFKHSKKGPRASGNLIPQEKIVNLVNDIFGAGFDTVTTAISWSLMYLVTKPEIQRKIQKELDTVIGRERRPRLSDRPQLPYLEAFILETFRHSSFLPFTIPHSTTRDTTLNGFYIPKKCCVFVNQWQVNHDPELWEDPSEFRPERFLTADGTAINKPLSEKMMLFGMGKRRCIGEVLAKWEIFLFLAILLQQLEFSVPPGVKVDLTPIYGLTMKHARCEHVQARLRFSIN
Sequence of Cytochrome P450 3A4 (Homo sapiens) (P08684 whole entry, looked up): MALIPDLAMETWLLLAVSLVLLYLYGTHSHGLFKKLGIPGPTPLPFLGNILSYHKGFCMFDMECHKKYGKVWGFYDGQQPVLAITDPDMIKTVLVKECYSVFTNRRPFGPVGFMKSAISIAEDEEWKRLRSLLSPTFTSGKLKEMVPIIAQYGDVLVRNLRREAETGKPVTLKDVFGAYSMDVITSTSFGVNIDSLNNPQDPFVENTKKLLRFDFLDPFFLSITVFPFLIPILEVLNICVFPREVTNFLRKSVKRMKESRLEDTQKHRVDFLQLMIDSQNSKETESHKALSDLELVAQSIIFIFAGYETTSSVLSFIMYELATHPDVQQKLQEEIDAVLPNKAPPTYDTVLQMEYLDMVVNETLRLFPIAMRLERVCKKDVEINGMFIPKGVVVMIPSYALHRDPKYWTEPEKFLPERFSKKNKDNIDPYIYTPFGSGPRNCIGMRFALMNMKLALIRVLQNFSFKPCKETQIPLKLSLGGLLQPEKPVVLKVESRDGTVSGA
Sequence of Cytochrome P450 2C19 (Homo sapiens) (P33261 whole entry, looked up): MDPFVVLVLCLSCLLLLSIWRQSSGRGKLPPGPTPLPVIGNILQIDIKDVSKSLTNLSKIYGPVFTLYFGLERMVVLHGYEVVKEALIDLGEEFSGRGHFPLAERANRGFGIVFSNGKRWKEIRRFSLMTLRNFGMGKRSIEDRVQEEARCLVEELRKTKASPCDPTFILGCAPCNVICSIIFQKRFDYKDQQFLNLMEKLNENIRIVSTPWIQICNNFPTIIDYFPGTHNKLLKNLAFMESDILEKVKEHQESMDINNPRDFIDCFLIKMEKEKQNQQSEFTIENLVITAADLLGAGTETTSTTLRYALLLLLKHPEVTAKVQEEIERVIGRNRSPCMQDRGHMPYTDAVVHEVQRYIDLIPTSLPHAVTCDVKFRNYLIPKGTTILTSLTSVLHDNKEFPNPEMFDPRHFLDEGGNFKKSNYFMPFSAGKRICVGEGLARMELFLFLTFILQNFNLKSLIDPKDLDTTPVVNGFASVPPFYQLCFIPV
Sequence of Cytochrome P450 2C9 (Homo sapiens) (P11712 whole entry, looked up): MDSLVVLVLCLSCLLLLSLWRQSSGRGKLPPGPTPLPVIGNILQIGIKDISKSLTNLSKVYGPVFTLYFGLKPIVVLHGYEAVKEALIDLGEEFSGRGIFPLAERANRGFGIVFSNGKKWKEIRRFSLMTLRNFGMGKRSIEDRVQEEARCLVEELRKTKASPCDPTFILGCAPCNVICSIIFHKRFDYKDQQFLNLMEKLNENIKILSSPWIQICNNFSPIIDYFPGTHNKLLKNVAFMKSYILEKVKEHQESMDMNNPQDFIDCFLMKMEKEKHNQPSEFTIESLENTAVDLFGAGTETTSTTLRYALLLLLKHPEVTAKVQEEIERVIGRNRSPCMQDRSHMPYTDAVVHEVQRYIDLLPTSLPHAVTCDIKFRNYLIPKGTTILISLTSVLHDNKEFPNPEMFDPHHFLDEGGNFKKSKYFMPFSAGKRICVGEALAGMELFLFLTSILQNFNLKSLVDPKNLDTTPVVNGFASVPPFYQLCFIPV

Regarding `CS(=O)(=O)Nc1cccc(-c2nc(Nc3ccccc3)c3ccccc3n2)c1`, in test [1], the Potency is 0.794 µM (active). For the same compound, the Potency entry in test [2] was “inactive”. Further, the activation in test [3] was 6.74%.

On to `COc1cc2cc3c4cc(OC)c(OC)cc4cc[n+]3c(C)c2cc1OC`, for which the Potency result in test [1] and in [2] was “inactive” in each case.

With `Cc1onc(-c2ccccc2Cl)c1C(=O)N[C@H]1C(=O)N2[C@H]1SC(C)(C)[C@H]2C(=O)O`, the Potency entry in the test with CP194, in the test with CP203, in the test with CP215, in the test on CP265, in the test with CP268 and in the test with CP335 was “inactive” throughout. The Potency entry in the test with DFO2036, with DIV17, with GB4, with P94_40, in the test with PC26 and in the test with TAB109 was “inactive” throughout.

As for `C[C@H]1CC[C@@H]2[C@@H](C)[C@H]3[C@H](C[C@H]4[C@@H]5CC=C6C[C@@H](O[C@]7(O[C@H]8O[C@@H](C)[C@@H](O)[C@@H](O)[C@@H]8O)C[C@@H](O[C@@H]8O[C@H](CO)[C@@H](O)[C@H](O)[C@@H]8O)[C@@H](O)[C@H](CO)O7)CC[C@]6(C)[C@H]5CC[C@@]34C)N2C1`, the Potency entry in [1], in test [4], in test [5] and in [6] was “inactive” in each case.

Turning to `COC(=O)Nc1nc2ccc(SC(C)C)cc2[nH]1`, the Potency in test [1] was 0.501 µM (active).

Regarding `Cc1ccc2c(c1)c1c3n2CCN[C@H]3CCC1`, the Potency entry (in test [7]; in the test on CP215; in the test on CP268; with DFO2036) was “inactive” in each case. In addition, the Potency in the test on 7G8 was 6.31 µM (active); in the test with DIV17, 12 µM (active).

For `C[C@@H]1[C@H]2CC[C@@H]3[C@@H]4CC=C5C[C@@H](N(C)C)CC[C@]5(C)[C@@H]4CC[C@@]32CN1C`, the Potency result in [1] is “inactive”. Also, in test [3], the activation is 23.8%.

With `CCCCC[C@H](O)/C=C\[C@H]1[C@H](C/C=C\CCCC(=O)O)[C@@H](O)C[C@H]1O` (tested in a mixture with another compound), the Potency entry (in test [7]; in the test on 7G8; in the test with CP194; in the test on CP203; with CP215; in the test on CP265) was “inactive” throughout. Moreover, the Potency result in the test on CP268, in the test on CP335, in the test on DFO2036, in the test with DIV17, with GB4 and in the test on P94_40 was “inactive” in each case. In addition, the Potency entry with PC26 and with TAB109 was “inactive” throughout.

In the case of `CC(=C(CCOP(=O)(O)O)SC(=O)c1ccccc1)N(C=O)Cc1cnc(C)nc1N`, the Potency result in the test with CP194, with CP203, in the test with CP215, in the test with CP265, in the test on CP268 and with CP335 was “inactive” throughout. Moreover, the Potency result in the test with DFO2036, in the test on DIV17, in the test on GB4, with P94_40, in the test with PC26 and in the test with TAB109 was “inactive” in each case.

For the compound `C#C[C@]1(O)CC[C@@H]2[C@H]3CCC4=Cc5oncc5C[C@]4(C)[C@@H]3CC[C@@]21C`, the Potency in [1] was 10 µM (active).

For the compound `CN1CCCN([C@@H](c2ccccc2)c2ccc(Cl)cc2)CC1`, the Potency entry in test [1] is “inactive”. Moreover, in [5], the Potency was 0.251 µM (active).

Regarding `CN1CCC2(CC1)CCN(C(=O)c1ccncc1)CC2`, in test [1], the Potency entry was “inactive”. Moreover, the activation in test [3] is 7.12%.

Regarding `O=C(N/N=C\c1ccc([N+](=O)[O-])o1)c1ccc(O)cc1`, the Potency in test [7] is 3.46 µM (active); in the test on 7G8, 0.794 µM (active); in the test with CP194, 3.61 µM (active); in the test with CP203, 5.1 µM (active); with CP215 it was 4.55 µM (active); in the test on CP265 it was 3.16 µM (active). In addition, the Potency with CP268 was 5.73 µM (active); in the test on CP335, 2.03 µM (active); with DIV17, 2.28 µM (active); with GB4 it was 1.81 µM (active); in the test on P94_40 it was 3.55 µM (active); with PC26, 5.73 µM (active). Besides, the Potency with TAB109 is 2.24 µM (active).

Consider `COc1ccc(CNc2ncncc2-c2ccccc2CN(C)C)c(OC)c1`, for which the Potency is 15.8 µM (active) in test [1] and 2.51 µM (active) in [5]. In addition, the Potency entry in test [2] was “inactive”.
